The whole screen tested about 360,000 compounds, of which about 2,400 (0.67%) were called active.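 Rule for the calls: active = compounds whose normalised, plate-corrected inhibition of enzyme fluorescence in the single-dose primary screen is 50% or more; inactive = the rest.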 For the sample, actives were picked, then their nearest neighbours and some compounds at random.

Drawing on PubChem BioAssay AID602261 (Sanford-Burnham Center for Chemical Genomics, 2012), this text covers inhibition for 53 compounds.

This assay deals with Fatty acid synthase (Homo sapiens) (UniProt P49327). The experiment in a line: FAS thioesterase domain inhibitors, primary screen, biochemical, fluorescence intensity, uHTS (AID 602261).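 Note: 0% = DMSO with enzyme and 100% = substrate without enzyme.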 As to conditions: recombinant FAS-TE, OMFH fluorogenic substrate, fluorescence endpoint; at 15 µM; hits give high values.
Fatty acid synthase (Homo sapiens), sequence (P49327 whole entry, looked up, the tested form may be a part): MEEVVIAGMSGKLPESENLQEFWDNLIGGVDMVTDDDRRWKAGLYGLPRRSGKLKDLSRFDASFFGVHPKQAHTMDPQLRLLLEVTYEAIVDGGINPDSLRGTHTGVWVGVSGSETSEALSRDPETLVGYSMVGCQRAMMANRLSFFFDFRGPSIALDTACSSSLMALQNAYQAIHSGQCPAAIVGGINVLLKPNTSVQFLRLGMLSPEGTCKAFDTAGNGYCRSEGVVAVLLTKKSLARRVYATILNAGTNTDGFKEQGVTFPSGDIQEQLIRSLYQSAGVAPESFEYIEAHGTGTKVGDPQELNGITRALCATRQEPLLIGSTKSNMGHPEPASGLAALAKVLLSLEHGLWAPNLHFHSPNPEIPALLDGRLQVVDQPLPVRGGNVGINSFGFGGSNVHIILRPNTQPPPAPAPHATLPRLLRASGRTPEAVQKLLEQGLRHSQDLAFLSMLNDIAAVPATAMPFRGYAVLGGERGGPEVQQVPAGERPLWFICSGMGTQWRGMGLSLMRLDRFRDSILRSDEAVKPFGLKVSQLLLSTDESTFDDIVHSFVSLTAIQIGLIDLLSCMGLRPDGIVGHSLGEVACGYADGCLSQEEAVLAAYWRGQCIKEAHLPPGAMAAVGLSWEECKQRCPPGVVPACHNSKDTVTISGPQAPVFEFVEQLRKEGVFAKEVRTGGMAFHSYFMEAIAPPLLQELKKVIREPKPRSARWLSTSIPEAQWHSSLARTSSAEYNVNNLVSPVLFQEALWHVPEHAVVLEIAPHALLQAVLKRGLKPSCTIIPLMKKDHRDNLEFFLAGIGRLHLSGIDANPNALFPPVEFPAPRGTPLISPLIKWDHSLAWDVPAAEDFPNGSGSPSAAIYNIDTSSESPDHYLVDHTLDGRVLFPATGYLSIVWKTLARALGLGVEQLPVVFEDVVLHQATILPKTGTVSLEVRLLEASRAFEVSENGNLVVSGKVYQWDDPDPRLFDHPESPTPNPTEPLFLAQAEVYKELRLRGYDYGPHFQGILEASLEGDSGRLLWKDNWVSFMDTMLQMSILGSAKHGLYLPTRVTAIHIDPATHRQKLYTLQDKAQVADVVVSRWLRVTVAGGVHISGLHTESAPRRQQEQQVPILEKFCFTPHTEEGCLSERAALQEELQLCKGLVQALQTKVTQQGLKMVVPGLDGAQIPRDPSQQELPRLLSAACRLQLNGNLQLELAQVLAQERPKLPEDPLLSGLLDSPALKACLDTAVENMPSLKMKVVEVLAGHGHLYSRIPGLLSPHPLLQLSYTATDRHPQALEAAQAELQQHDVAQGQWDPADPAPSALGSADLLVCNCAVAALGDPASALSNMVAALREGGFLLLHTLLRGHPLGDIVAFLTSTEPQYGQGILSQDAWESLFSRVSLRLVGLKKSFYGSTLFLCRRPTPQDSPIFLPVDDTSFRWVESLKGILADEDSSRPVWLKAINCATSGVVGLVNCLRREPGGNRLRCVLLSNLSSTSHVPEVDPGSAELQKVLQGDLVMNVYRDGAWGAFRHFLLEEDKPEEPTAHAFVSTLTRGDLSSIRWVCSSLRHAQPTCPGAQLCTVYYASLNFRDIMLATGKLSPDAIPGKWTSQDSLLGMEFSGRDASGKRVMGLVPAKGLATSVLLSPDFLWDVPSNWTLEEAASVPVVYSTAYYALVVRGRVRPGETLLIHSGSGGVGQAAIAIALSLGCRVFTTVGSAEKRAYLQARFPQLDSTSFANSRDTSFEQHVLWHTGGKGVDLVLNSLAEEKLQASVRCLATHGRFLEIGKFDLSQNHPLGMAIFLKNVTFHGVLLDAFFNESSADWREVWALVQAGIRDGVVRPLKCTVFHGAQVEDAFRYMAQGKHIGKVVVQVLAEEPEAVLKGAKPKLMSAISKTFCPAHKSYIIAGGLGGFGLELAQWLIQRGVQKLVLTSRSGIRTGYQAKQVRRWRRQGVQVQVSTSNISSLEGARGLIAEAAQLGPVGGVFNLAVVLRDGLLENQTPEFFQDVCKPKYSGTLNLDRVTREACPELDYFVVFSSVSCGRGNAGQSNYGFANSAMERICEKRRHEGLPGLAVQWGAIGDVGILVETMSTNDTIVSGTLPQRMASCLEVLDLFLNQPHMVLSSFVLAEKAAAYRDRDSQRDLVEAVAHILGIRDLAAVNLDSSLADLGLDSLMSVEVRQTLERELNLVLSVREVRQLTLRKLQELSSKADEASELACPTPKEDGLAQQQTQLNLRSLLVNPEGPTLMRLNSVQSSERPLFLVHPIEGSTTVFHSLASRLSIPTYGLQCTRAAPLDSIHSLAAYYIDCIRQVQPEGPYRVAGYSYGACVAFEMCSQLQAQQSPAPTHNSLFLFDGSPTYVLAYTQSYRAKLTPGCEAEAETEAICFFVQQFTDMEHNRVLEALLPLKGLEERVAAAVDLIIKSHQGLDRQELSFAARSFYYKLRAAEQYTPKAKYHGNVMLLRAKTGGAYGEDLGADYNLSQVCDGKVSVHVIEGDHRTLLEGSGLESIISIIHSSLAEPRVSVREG
Consider `O=C(NCCO)c1cccc(-c2cccc3nccn23)c1`, for which the inhibition is -6.3% (inactive).
Regarding `COC(=O)c1cc(Oc2ccc(S(=O)(=O)N3CCOCC3)cc2[N+](=O)[O-])cc(C(=O)OC)c1`, the inhibition was 38.3% (inactive).
With `CC(C)c1ccc(-c2noc(C3CCCN(S(C)(=O)=O)C3)n2)cc1` (stereo not drawn) the figure was 16.9% (inactive); with `Cc1ccccc1CN(c1ccc(C(=O)NCC2CCCO2)cc1)S(C)(=O)=O` (stereo not drawn), -11.4% (inactive).
Turning to `Cc1ccc(C)c(NC(=O)CSc2nc3c(oc4ccccc43)c(=O)n2-c2ccccc2)c1`, the inhibition was 62.3% (active).
Regarding `Nc1nnnn1/N=C/c1cc([N+](=O)[O-])ccc1O`, the inhibition is -3.3% (inactive).
With `COc1ccccc1-n1cnc2cc(NS(=O)(=O)c3ccccc3)ccc21` the figure was 0.1% (inactive); with `Cc1ccc(N2C(=O)C3N=NN(CC(=O)N4N=C(c5cccc6ccccc56)CC4c4ccccc4)C3C2=O)cc1` (stereo not drawn), 83.2% (active); with `COc1ccc(-c2nnc(SC(=O)N3c4ccccc4Sc4ccccc43)o2)cc1`, 51.9% (active).
With `O=C(N1CCCC1)C12CC3CC(C1)CC(C(=O)N1CCCC1)(C3)C2` the figure was -5.3% (inactive); with `O=[N+]([O-])c1ccc(CN2CC(N3CC=CC3)CS2(=O)=O)cc1` (stereo not drawn), -9.2% (inactive); with `O=C(Cc1ccc(S(=O)(=O)N2CCOCC2)s1)NCCOc1ccccc1F`, -0.5% (inactive).
The result for `Cc1cccc(N=C2NC(=O)/C(=C/c3cn(C)c4ccccc34)S2)c1` reads 52.4% (active); that for `O=S(=O)(c1cnccc1N1CCN(/N=C/c2ccc(Br)cc2)CC1)N1CCCCC1`, 31.4% (inactive); that for `COc1ccc2c(CC(=O)NNC(=O)c3ccccc3F)coc2c1`, -5% (inactive).
For `COc1ccc(C(=O)N(C)CC(O)c2ccccc2)cc1OC1CCN(C(C)=O)CC1` (stereo not drawn), the inhibition was 0.7% (inactive).
Consider `Cc1noc(C)c1C(=O)N1CCC1(C)C(=O)NS(=O)(=O)c1ccc(C#N)cc1` (stereo not drawn), for which the inhibition was -9% (inactive).
As for `O=C(/C=C/c1cccc([N+](=O)[O-])c1)OCC(=O)N1CCOCC1`, the inhibition was -3.4% (inactive).
Consider `COc1ccccc1C(=O)N(C1=NC(C)CS1)c1ccc(Cl)cc1` (stereo not drawn), for which the inhibition is 6.9% (inactive).
As to `Cc1ccc(CNC(=O)C2CC(c3ccccc3[N+](=O)[O-])=NO2)o1` (stereo not drawn), the inhibition was -5.1% (inactive).
As for `CC(=O)Nc1ccc2c3c(ccc([N+](=O)[O-])c13)CC2`, the inhibition was -4% (inactive).
The result for `CCCCNC(=O)OC1CC2CC1[C@H]1CCCCN1C2=O` (stereo partly drawn) reads -13% (inactive).
With `O=C(Nc1ccc(S(=O)(=O)N2CCCCCC2)cc1)c1c(F)cccc1F`, the inhibition is 12% (inactive).
For `CCCCOC(=O)CNc1nnc(SCC(=O)OCC)[nH]c1=O`, the inhibition was 50.2% (active).
As to `Cc1cccc(N=C2SC(C)CN2C(=O)CN2C(=O)NC3(CCCC3)C2=O)c1` (stereo not drawn), the inhibition was 3.9% (inactive).
With `COc1ccc(S(=O)(=O)N(CCCN2CCCC2=O)Cc2cc3c(C)ccc(C)c3[nH]c2=O)cc1`, the inhibition was -3% (inactive).
Take `COCCCN1C(=O)C(CC(=O)NCc2cccs2)CC(C(=O)N2CCOCC2)=C1C` (stereo not drawn): the inhibition is -5.4% (inactive).
Consider `O=C(Nc1cccc(C(F)(F)F)c1)c1ccc(N2CCNCC2)c([N+](=O)[O-])c1`, for which the inhibition was -5% (inactive).
With `Cc1ccc(S(=O)(=O)c2nnn3c2nc(N2CCN(c4ccccn4)CC2)c2ccccc23)cc1` the figure was 65.9% (active); with `Cc1cccc(NC(=O)C(C)N2C(=O)C3C4CC(C(Br)C4Br)C3C2=O)c1` (stereo not drawn), 20.5% (inactive).
Take `COc1ccc([N+](=O)[O-])cc1NC(=O)COC(=O)/C=C/c1ccco1`: the inhibition was 71.2% (active).
As for `COc1ccc(OC)c(NC(=O)c2cc(-c3cc(F)ccc3OCC3CCCO3)n[nH]2)c1` (stereo not drawn), the inhibition was 22.4% (inactive).
As for `O=C(CC(c1ccccc1)c1ccccc1)NCC(O)c1ccc([N+](=O)[O-])cc1` (stereo not drawn), the inhibition is 50.4% (active).
With `O=C(Nc1cccc(S(=O)(=O)N2CCOCC2)c1)C12CC3CC(CC(C3)C1)C2` the figure was 9.3% (inactive); with `O=C(N/N=C/c1cc([N+](=O)[O-])ccc1O)/C(=C\c1cccs1)NC(=O)c1ccccc1`, 56.5% (active); with `COc1ccc(-c2ccc(OC(=O)NC3CCS(=O)(=O)C3)cc2)cc1` (stereo not drawn), -3.8% (inactive).
For `CCc1ccc([C@@H]2CC(=O)[C@@H]3CN(S(=O)(=O)c4ccc(C)cc4)[C@H](c4ccc(Cl)cc4)C[C@@H]3N2S(=O)(=O)c2ccc(C)cc2)cc1`, the inhibition was 12.7% (inactive).
As for `CNC[C@@H]1Oc2c(NS(C)(=O)=O)cccc2C(=O)N([C@@H](C)CO)C[C@H]1C`, the inhibition was -11.2% (inactive).
`COc1cc(-c2n[nH]c(=S)n2Cc2ccccc2)cc(OC)c1OC`: the inhibition is -3.4% (inactive).
As for `CCC(C)NC(=O)C1CCCN(C(=O)NC2CCCCC2)C1` (stereo not drawn), the inhibition was -6.1% (inactive).
Turning to `Cc1ccc(S(=O)(=O)N2CC(C)N(S(C)(=O)=O)C2)cc1` (stereo not drawn), the inhibition is -3.6% (inactive).
As to `CN(C)c1ccc(S(=O)(=O)NCC(=O)NCC2CCCCC2)cc1[N+](=O)[O-]`, the inhibition is 5.2% (inactive).
For `CC[C@@]12C(=O)N(c3ccccc3)C(=O)N1[C@H](c1ccc(Br)cc1)[C@@H]1C(=O)N(C(C)(C)C)C(=O)[C@@H]12`, the inhibition is 13.2% (inactive).
With `CCCN1Cc2cccc(C(=O)NCc3ccccc3)c2C1=O` the figure was -0.8% (inactive); with `O=C(CC(O)(C(F)(F)F)C(F)(F)F)Nc1ccc(Cl)c(Cl)c1`, 22.2% (inactive).
With `CC(C)(C)c1ccc(/C=C/C(=O)NC2CCS(=O)(=O)C2)cc1` (stereo not drawn) the figure was -0.6% (inactive); with `N#CCC(=O)N/N=C/c1ccc(SCC(=O)Nc2ccccc2)o1`, -2.5% (inactive).
On to `CCCCCCCCCCCCN1[C@@H](CC(C)=O)c2cc(F)cc(F)c2S1(=O)=O`, for which the inhibition was 57.7% (active).
The result for `COc1ccc(/C=C/C(=O)c2cc(Br)ccc(=O)c2O)cc1` reads 6.9% (inactive); that for `COc1ccc(CNC(=O)C(=O)NCC2OCCN2C(=O)c2ccc(OC)cc2)cc1` (stereo not drawn), -1.4% (inactive); that for `CCOCCOC(=O)C1=C(C)NC(=O)NC1c1ccc2c(c1)OCO2` (stereo not drawn), -6.1% (inactive).
Turning to `O=S1(=O)N=C(N(CCO)/N=C/c2ccccc2F)c2ccccc21`, the inhibition was 0.1% (inactive).
As to `Cc1cc(C)n2nc(CNS(=O)(=O)c3c(F)c(F)c(F)c(F)c3F)nc2n1`, the inhibition is 12.1% (inactive).

As usually defined, the inhibition is the change of the read-out against control, counted positive when it falls.
